The full list was thinned out, with hits kept by preference.
PNC assembly inh – High Content Assay for Compounds that inhibit the Assembly of the Perinucleolar Compartment. PC3M PTB-GFP, PNC prevalence imaging, 16 h; active compounds read low. activity change (PNC), negative = inhibition, % at 10 µM. actives 3.1% (n = 140,000). AID 2417, 2010;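 active = readout at or below -70, meaning at least 70% loss of cells showing the perinucleolar compartment, a nuclear body marking cancer cells; inconclusive = readout between -30 and a set limit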;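 note: plate controls were DMSO wells for no effect and camptothecin positive control wells for full effect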
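PC3M cells stably expressing PTB-GFP, 750–1000 cells/well, treated 16 h at 37 °C with compound (23 nl of library stock), in duplicate. After paraformaldehyde fixation and Hoechst stain, imaged at 20x; PNC prevalence scored by image analysis.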
IMPase Li cell – qHTS Assay for Identifying the Cell-Membrane Permeable IMPase Inhibitors: Potentiation with Lithium. CHO-M1 cells, IP1 TR-FRET (IP-One), carbachol + lithium. Potency, µM (series often up to 59.4 µM), for the others: at the top dose activity, negative = IMPase inhibition, most hits filed as inhibitors. actives 0.35% (n = 210,000). AID 1457, 2008;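 note: IP1 builds up when IMPase is blocked and the TR-FRET signal falls; potency is the fitted concentration of half-maximal effect; plate controls were basal vehicle for no effect and high inhibitor control for full effect; nearly all actives have a fitted effect of over 50% in size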
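CHO cells stably expressing M1 receptor (2000/well) were cultured 16–30 h, then exposed to compounds with a small lithium addition for 30 min at 37C. IP1 was measured by TR-FRET competition; AC50 from Hill fits.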
IMPase cell inh – qHTS Assay for Identifying the Cell-Membrane Permeable IMPase Inhibitors; Inositol monophosphatase 1 (Rattus norvegicus), P97697; CHO-M1 cells, IP1 accumulation, HTRF TR-FRET ratio; inhibition (IP1 accumulation), % at 46.1 µM; 120,000 tested, under 10 active; AID 901, 2007; active = well fitted curve in the direction sought with a large enough effect in the signal ratio, not every such curve was filed as active; inconclusive = small, poorly fitted or top-dose-only effect, or a change in a side signal; inactive = no such curve, though single readings can be large or run the other way; the % refers to the signal ratio;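 note: cells stimulated with carbachol in lithium chloride buffer; plate controls were DMSO basal wells for no effect and reference inhibitor wells for full effect; higher means more IMPase inhibition seen as more IP1 and lower FRET ratio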
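Seeded CHO-M1 cells were dosed with compound at up to 46 uM, stimulated with carbachol for 30 min, then lysed in IP-One detection reagents. Higher IP1 lowers the TR-FRET signal.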
12-hLO inh – qHTS Assay for Inhibitors of 12-hLO (12-human lipoxygenase); purified 12-hLO, xylenol orange hydroperoxide absorbance; actives 0.12% (n = 150,000); Polyunsaturated fatty acid lipoxygenase ALOX12 (Homo sapiens), P18054; Potency, µM (doses to about 57.1 µM), for the others: at the top dose activity change, negative = inhibition, most hits filed as inhibitors; note: potency is the fitted concentration of half-maximal effect; nearly all actives have a fitted effect of over 55% in size
Target sequence (P18054 whole entry, looked up): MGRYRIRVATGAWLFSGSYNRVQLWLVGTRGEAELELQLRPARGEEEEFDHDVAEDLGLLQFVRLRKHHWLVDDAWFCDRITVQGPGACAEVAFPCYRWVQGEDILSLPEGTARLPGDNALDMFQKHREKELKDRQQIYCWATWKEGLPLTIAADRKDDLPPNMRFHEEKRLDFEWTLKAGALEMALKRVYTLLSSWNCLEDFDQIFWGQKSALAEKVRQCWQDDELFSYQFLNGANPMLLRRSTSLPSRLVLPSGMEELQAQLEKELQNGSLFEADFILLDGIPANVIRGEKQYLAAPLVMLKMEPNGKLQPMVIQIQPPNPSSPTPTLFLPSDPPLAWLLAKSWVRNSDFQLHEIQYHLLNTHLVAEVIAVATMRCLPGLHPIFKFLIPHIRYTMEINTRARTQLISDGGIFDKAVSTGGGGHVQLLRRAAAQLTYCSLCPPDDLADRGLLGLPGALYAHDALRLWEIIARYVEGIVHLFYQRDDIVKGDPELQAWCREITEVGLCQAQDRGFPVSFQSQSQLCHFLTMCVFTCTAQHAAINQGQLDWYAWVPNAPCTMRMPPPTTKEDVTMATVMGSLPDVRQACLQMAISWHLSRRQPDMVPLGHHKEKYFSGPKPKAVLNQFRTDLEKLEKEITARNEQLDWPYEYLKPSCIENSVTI
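150 nM 12hLO, 25 mM Hepes pH 7.0 + 0.01% Triton X-100; cpd preinc 15 min RT; 40 uM arachidonic acid, 30 min RT; Fe-XO 30 min; A573/A405 ratio as read-out.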
* hit, by the source's call; [ ] = remark or other dose. Unless noted, calls come from the whole dose curve; as a rule, active = well fitted curve in the direction sought with a large enough effect; inconclusive = small, poorly fitted or top-dose-only effect, or another doubt; inactive = no such curve, though single readings can be large; an effect the other way counts as inactive or inconclusive. Unless noted, % is set by controls: 0 for no effect and ±100 for the full control effect.

How did Cc1oc2cc(OC(=O)c3ccco3)ccc2c(=O)c1-c1nc2ccccc2n1C do in these assays?
PNC assembly inh: -93*; IMPase Li cell: -2%; 12-hLO inh: 2%

What do the screens show for `O=C(Cc1ccc(F)cc1)N1CCN=C1SCc1ccc([N+](=O)[O-])cc1`?
PNC assembly inh: 33; IMPase Li cell: 9%; IMPase cell inh: -3; 12-hLO inh: -1%

How did Cn1cc(Br)c(C(=O)N/N=C/c2cccc(OC3CSC3)c2)n1 do in these assays?
PNC assembly inh: 41; IMPase Li cell: 20%; 12-hLO inh: 0%

How did CC#CCN1c2ccccc2[C@]23C[C@@H](C(=O)OC)N(C(=O)COCc4ccccc4)C2=NC(C(=O)OC)=C(C(=O)OC)[C@H]13 do in these assays?
IMPase Li cell: 6%; 12-hLO inh: 4%[11.4 µM]

What do the screens show for `Cc1cc(C)n2c(=S)[nH]nc2n1`?
PNC assembly inh: -139*; IMPase Li cell: 8%[38.3 µM]; IMPase cell inh: -12; 12-hLO inh: inconclusive

Results for CCOc1ccc(Cn2c3ccc(OC)cc3c3nc4ccccc4nc32)cc1 ?
PNC assembly inh: -89*; IMPase Li cell: 6%; 12-hLO inh: -1%

What do the screens show for `Nc1nnc(/C=C/c2ccccc2)s1`?
IMPase Li cell: -1%

What do the screens show for `CCCCCCOc1ccc(C(CC(=O)O)C(N)=O)cc1` (stereo unspecified)?
PNC assembly inh: -104*; IMPase Li cell: -8%[38.3 µM]; IMPase cell inh: -12; 12-hLO inh: 0%

How did CC(C)c1ccc(NC(=O)C2CCCN(S(=O)(=O)c3cnc[nH]3)C2)cc1 (stereo unspecified) do in these assays?
PNC assembly inh: 35; IMPase Li cell: 4%[38.3 µM]; IMPase cell inh: 8; 12-hLO inh: -1%

Results for CCOC(=O)NC(=O)c1cn(CCN(C)C)c(=O)[nH]c1=O ?
PNC assembly inh: -11; IMPase Li cell: 4%; 12-hLO inh: -1%

What do the screens show for `CC(=O)Nc1nonc1-c1nc2ccccc2n1Cc1nnc(C)o1`?
PNC assembly inh: -87*; IMPase Li cell: 7%[38.3 µM]; IMPase cell inh: 2; 12-hLO inh: -3%

Results for CC(C)CN(C(=O)COC(=O)c1ccccc1SCC(=O)NC1CCCCCC1)C1CCS(=O)(=O)C1 (stereo unspecified) ?
PNC assembly inh: 30; IMPase Li cell: 12%; IMPase cell inh: 3; 12-hLO inh: -3%

What do the screens show for `CC1CCCC(C)N1C(=O)C1CCCCC1` (stereo unspecified)?
PNC assembly inh: inconclusive; IMPase Li cell: -3%; 12-hLO inh: 1%

What do the screens show for `CCn1c(=N)c(C(=O)NCc2cccnc2)cc2c(=O)n3cc(C)ccc3nc21`?
IMPase cell inh: -3

How did CC(=O)Oc1ccccc1N(C(C)=O)S(=O)(=O)c1ccc2ccccc2c1 do in these assays?
IMPase Li cell: 10%

Results for S=C(Nc1ccc(Oc2ccccc2)cc1)NC1CCCC1 ?
PNC assembly inh: inconclusive; IMPase Li cell: 9%; IMPase cell inh: -19; 12-hLO inh: 14µM*

How did CCNc1ncc2nc(-c3ccc(Cl)cc3)c(=O)n(Cc3ccc(F)cc3)c2n1 do in these assays?
IMPase Li cell: 2µM*

What do the screens show for `O=C(NCCSc1c[nH]c2ccccc12)c1ccc(Br)o1`?
PNC assembly inh: -119*; IMPase Li cell: 8%; IMPase cell inh: 4; 12-hLO inh: -3%

Results for COc1ccc([N+](=O)[O-])cc1N(CC(=O)NCCC1=CCCCC1)S(C)(=O)=O ?
PNC assembly inh: -25; IMPase Li cell: 16%; 12-hLO inh: 0%

Results for Nc1ccc(Nc2nc(-c3cc4ccccc4oc3=O)cs2)cc1 ?
IMPase Li cell: 11%

How did O=C(O)C1CC(=O)N(CCC23CC4CC(CC(C4)C2)C3)C(=Nc2ccccc2)S1 (stereo unspecified) do in these assays?
12-hLO inh: -19%

What do the screens show for `Cc1ccc(-c2nnn(CC(=O)N(Cc3ccco3)C(C(=O)NC3CCCC3)c3cccs3)n2)o1` (stereo unspecified)?
PNC assembly inh: -100*; IMPase Li cell: 16%; IMPase cell inh: 8; 12-hLO inh: 0%

What do the screens show for `COc1ccc(C(=O)c2ccc(N(C)C)cc2)c2ccccc12`?
PNC assembly inh: -97*; IMPase Li cell: 5%; IMPase cell inh: -6; 12-hLO inh: -1%

How did CCC1=C2CC[C@H]3C(=O)N(C)C(=O)[C@H]3[C@H]2[C@@]2(Cc3ccccc3)C(=NCC3CC3)OC(=O)N2C1=O do in these assays?
IMPase Li cell: -5%; 12-hLO inh: -1%

How did COC(=O)c1cc(C)sc1NC(=O)C1CC=CCC1C(=O)O (stereo unspecified) do in these assays?
PNC assembly inh: 51; IMPase Li cell: 11µM*; IMPase cell inh: inconclusive; 12-hLO inh: 2%

How did N#CCCn1c(Cl)nc2ccccc21 do in these assays?
PNC assembly inh: -86*; IMPase Li cell: -7%[38.3 µM]; IMPase cell inh: -1; 12-hLO inh: 0%

Results for Cc1cc(NC(=O)CC(C)(C)C)nc2c1c(=O)oc1ccccc12 ?
PNC assembly inh: -119*; IMPase Li cell: inconclusive; IMPase cell inh: inconclusive; 12-hLO inh: -2%

What do the screens show for `CCOC(=O)C1CCN(Cc2ccc(F)c(F)c2)CC1`?
PNC assembly inh: -101*; IMPase Li cell: 27%[38.3 µM]; IMPase cell inh: -2; 12-hLO inh: -7%

Results for Cc1ccc(-c2noc(CCC(=O)N3CCCc4ccccc43)n2)cc1 ?
PNC assembly inh: inconclusive; IMPase Li cell: 9%[38.3 µM]; IMPase cell inh: -13; 12-hLO inh: -12%

How did CN(c1ccccc1C(=O)Nc1ccccc1C(=O)NCc1ccco1)S(C)(=O)=O do in these assays?
PNC assembly inh: -117*; IMPase Li cell: 4%[38.3 µM]; IMPase cell inh: -1; 12-hLO inh: 2%

What do the screens show for `COc1ccc(NCc2nc3ccccc3n2CCOc2ccccc2)cc1`?
PNC assembly inh: inconclusive; IMPase Li cell: 12%; IMPase cell inh: 16; 12-hLO inh: -1%

How did Nn1c(Nc2ccc(Cl)cc2)nncc1=O do in these assays?
IMPase Li cell: -6%

How did CCOC(=O)c1nc(Nc2ccc(C(=O)OC(C)C)cc2)c2ccccc2n1 do in these assays?
IMPase cell inh: -6

How did CSc1ncc(Cl)c(C(=O)C(C#N)c2nc3c(C)cc(C)cc3c(=O)[nH]2)n1 (stereo unspecified) do in these assays?
PNC assembly inh: -95*; IMPase Li cell: 14%; IMPase cell inh: 8; 12-hLO inh: 3%

How did COc1ccc(OC)c(S(=O)(=O)N2CCC(C(=O)NCCC3=CCCCC3)CC2)c1 do in these assays?
PNC assembly inh: -100*; IMPase Li cell: 3%; IMPase cell inh: -6; 12-hLO inh: -6%

What do the screens show for `COc1ccc(S(=O)(=O)Nc2ccccc2C(=O)NC(C)(C)C)cc1OC`?
PNC assembly inh: -112*; IMPase Li cell: 27%[38.3 µM]; IMPase cell inh: 4; 12-hLO inh: 7%

Results for CCOC(=O)c1cccc(NC(=O)CNS(=O)(=O)c2cccs2)c1 ?
PNC assembly inh: -100*; IMPase Li cell: -2%; IMPase cell inh: 1; 12-hLO inh: -1%
